# About 2,200 (0.71%) of roughly 310,000 compounds showed an effect of 50% or more. The effect is printed as a negative number. What follows is part of a selection rich in strong results, with near analogues and random picks from the rest.
# Target: human ether-à-go-go-related gene (hERG) potassium channel (human, UniProt Q12809)
# Experiment: primary screen, population patch clamp on CHO cells stably expressing hERG; higher = less effect of the substance
# human ether-à-go-go-related gene (hERG) potassium channel, sequence (Q12809 whole entry, looked up): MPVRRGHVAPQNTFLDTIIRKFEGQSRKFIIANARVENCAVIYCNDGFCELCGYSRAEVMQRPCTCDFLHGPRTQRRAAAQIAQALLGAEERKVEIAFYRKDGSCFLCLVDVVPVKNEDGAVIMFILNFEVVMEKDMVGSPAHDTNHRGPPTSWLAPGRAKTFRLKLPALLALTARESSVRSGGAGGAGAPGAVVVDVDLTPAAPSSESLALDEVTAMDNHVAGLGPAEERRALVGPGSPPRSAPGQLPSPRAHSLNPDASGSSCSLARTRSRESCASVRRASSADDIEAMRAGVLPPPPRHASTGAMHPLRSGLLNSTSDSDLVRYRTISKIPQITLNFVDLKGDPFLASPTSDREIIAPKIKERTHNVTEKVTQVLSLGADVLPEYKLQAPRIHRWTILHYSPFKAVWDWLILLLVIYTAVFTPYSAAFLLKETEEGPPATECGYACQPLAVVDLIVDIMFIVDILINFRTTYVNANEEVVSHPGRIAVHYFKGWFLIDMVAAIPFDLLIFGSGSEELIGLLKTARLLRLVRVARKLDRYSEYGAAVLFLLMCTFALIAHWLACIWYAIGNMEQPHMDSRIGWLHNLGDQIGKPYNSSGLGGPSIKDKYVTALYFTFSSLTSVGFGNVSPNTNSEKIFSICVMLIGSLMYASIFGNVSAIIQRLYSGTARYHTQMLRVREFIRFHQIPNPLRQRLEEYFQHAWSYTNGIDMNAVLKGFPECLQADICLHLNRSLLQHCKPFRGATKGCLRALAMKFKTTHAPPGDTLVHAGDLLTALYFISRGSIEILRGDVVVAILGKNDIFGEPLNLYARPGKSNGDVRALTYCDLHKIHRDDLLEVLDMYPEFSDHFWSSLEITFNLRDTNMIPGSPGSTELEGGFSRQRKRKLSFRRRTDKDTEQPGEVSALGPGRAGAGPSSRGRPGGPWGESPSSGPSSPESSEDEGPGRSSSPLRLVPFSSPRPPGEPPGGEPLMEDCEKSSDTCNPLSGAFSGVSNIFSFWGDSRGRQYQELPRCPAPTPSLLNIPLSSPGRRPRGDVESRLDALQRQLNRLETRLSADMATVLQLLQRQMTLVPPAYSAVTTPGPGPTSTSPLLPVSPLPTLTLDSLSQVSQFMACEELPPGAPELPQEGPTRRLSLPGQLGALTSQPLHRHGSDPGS
row,Compound,"hERG current change (%, negative = inhibition) at 1uM"
1,CSC(=NC#N)N1CCN(c2ccc([N+](=O)[O-])cc2)CC1,-80.9%
2,COc1ccc(C(=O)Nc2ccc(C(=O)N3CCOCC3)cc2)cc1OC,11.3%
3,Cc1c(NC(=O)c2ccc(Cl)s2)c(=O)n(-c2ccccc2)n1C,8.57%
4,Cc1ccc(C(=O)N/C(=C\c2ccc(-c3ccc(Br)cc3)o2)C(=O)NCCCN(C)C)cc1,-84.2%
5,COc1cc(NC(=O)CN(C)C2CCCCC2)c(C)cc1[N+](=O)[O-],6.09%
6,C=CCNC(=O)c1ccccc1NC(=O)C1CCN(S(=O)(=O)c2ccc(SC)cc2)CC1,-56.8%
7,CCOC(=O)c1c(C2CC2)csc1NC(=O)CSCc1c(C)noc1C,11.4%
8,COc1ccc(C(=O)NC2CC3CCCC(C2)N3Cc2ccccc2)cc1 (stereo not drawn),-15.7%
9,COc1ccc(C2c3ccc4ccccc4c3Oc3ncn(CCCO)c(=N)c32)cc1 (stereo not drawn),-40.6%
10,CON(c1nc(Cl)nc(N(C)C)n1)S(=O)(=O)c1ccccc1Cl,6.38%
11,Cc1cc(N/N=C/c2ccco2)c2ccccc2n1,10.7%
12,N=C(N)Cc1ccccc1Sc1ccccc1.O=C(O)/C=C\C(=O)O,5.87%
13,COc1ccc(-c2cc(=[NH+]c3cccc(C(=O)O)c3)c3cc(C)ccc3o2)cc1.[O-][Cl+3]([O-])([O-])[O-],6.72%
14,O=C(COc1ccc(-n2ccnc2)cc1)Nc1cccc(F)c1,-13%
15,Cn1c(SCC(=O)N/N=C/C=C\c2ccco2)nc2ccccc21,-13.7%
16,COc1ccc(C(=O)NCc2ccc3c(c2)OCO3)c(OC)c1,13.6%
17,Cc1cccc(Cn2c(=O)n(CCCC(=O)NCc3ccco3)c(=O)c3ccccc32)c1,-4.67%
18,COc1ccccc1C(=O)Nc1ccnn1C1CCN(Cc2ncc[nH]2)CC1,6%
19,CCC(=O)c1ccccc1OCCN1CCN(Cc2ccccc2)CC1.O=C(O)C(=O)O,-21.9%
20,COCCCNC(=O)c1ccc(OC)c(OC2CCN(C(C)C)CC2)c1,14.6%

row,Compound,"hERG current change (%, negative = inhibition) at 1uM"
1,CCOc1ccc(CN2CCN(Cc3[nH]c4ccc(OC)cc4c3C)CC2CCO)cc1 (stereo not drawn),-76.9%
2,N#CCCn1cc(C(=O)Nc2ccc(F)cc2)c(-c2ccc([N+](=O)[O-])cc2)n1,6.48%
3,O=C(Cc1coc2cc3c(cc12)CCC3)NCC1(N2CCCCC2)CCCCC1,-59.2%
4,O=C1c2ccccc2C(=O)N1CSc1ncccn1,1.65%
5,O=C(c1ccc(-n2cccc2)cc1)N1CCOCC1,7.49%
6,Cc1ccc(COC(=O)c2cc(S(=O)(=O)N3CCCCC3)ccc2N2CCOCC2)cc1,-1.22%
7,COc1ccc(N2CCN(C(=O)CSc3ccc([N+](=O)[O-])cc3)CC2)cc1,-85.1%
8,c1cncc(-c2nnc(SCc3cccc4ccccc34)o2)c1,0.0047%
9,Cl.c1ccc(CN2CCN(CCN3CCn4c3nc3ccccc34)CC2)cc1,-62.3%
10,Cc1c(CN(C)C)c2c(n1C)C(=O)c1ccc(Br)cc1-2.Cl,-2.4%
11,COC(=O)COC(=O)c1ccc(O)cc1,-12.9%
12,COc1ccc(C2=Nn3c([n+](C)c4ccccc43)SC2)cc1.[Br-],-13.2%
13,COc1ccc2nc(N=NC3=C(O)CC(C)(C)CC3=O)sc2c1,7.73%
14,CCOC(=O)c1cc2c(=O)n3cccc(C)c3nc2n(CC(C)C)c1=NC(=O)c1ccco1,-64.7%
15,Cc1ccc2nc(SCC(=O)NC3CCCCC3)nc(=O)n2c1,-4.63%
16,Cc1csc(NC(=O)CSc2nnc(-c3ccoc3C)n2Cc2ccco2)n1,-78.4%
17,CCOc1ccc(CCNC(=O)c2ccc(=O)[nH]c2)cc1OCC,4.91%
18,COc1cccc(NC(=O)CCNC(=O)C2CCN(S(=O)(=O)c3ccc(F)cc3)CC2)c1,14.9%
19,Cc1cc(Nc2cccc([N+](=O)[O-])c2)c2cccc(C)c2n1.Cl,-73.5%
20,COc1ccc(CC2(CO)CCN(C/C=C/c3ccccc3OC)CC2)cc1,-71.4%

row,Compound,"hERG current change (%, negative = inhibition) at 1uM"
1,Nc1ncnc(Nc2c(F)cccc2F)n1,7.67%
2,CCOC(=O)CSc1nc2sc(C(=O)O)c(C)c2c(=O)[nH]1,9.03%
3,O=c1ccc(-c2n[nH]c(=S)n2-c2ccc(F)c(Cl)c2)n[nH]1,14.8%
4,COc1ccc(C[C@H]2c3cc(O)c(OC)cc3CC[N+]2(C)[O-])cc1O (stereo partly drawn),16.9%
5,CCCCNc1ncnc2sc3c(c12)CCN(CCC)C3,-80.9%
6,CCCOC(=O)c1cc(-c2ccc(C=O)o2)ccc1Cl,3.2%
7,O=C1/C(=C2\C(=O)N(Cc3ccc(F)cc3)c3ccccc32)SC(=S)N1CCS(=O)(=O)O,10.6%
8,Cc1cc2cc3c(cc2nc1SCC(=O)N1c2ccccc2CC1C)OCO3 (stereo not drawn),5.76%
9,C/C(=N\NC(=O)CN1CCN(Cc2ccccc2)CC1)c1ccncc1,-3.1%
10,COc1ccc(NC(C)=[N+](C)CCNS(=O)(=O)c2ccc(Cl)cc2)cc1.[I-],-59.5%
11,C=CCn1c(O)c(C(CC)=NCc2ccco2)c(=O)[nH]c1=O,2.16%
12,CN(C)C/C=C(\c1ccc(Br)cc1)c1cccnc1.Cl.O,-35.3%
13,Cc1ccc(C(=O)N/C(=C/c2ccc(-c3cccc([N+](=O)[O-])c3)o2)C(=O)NC(C)(C)C)cc1,-0.682%
14,CCN(CC)CCC(c1ccc(OC)cc1)c1c(O)cc(OC)cc1OC (stereo not drawn),-25.8%
15,Cn1c(CSCc2ccc(F)cc2)n[nH]c1=S,13.6%
16,NC(=O)COC(=O)c1ccc2c(c1)C(=O)N(Cc1ccco1)C2=O,9.91%
17,O=C(NCCN1CCOCC1)c1cccc(Cl)c1,2.76%
18,O=C(c1ccc(Cl)cc1)c1cc([N+](=O)[O-])ccc1N1CCOCC1,10.3%
19,O=C(c1cccs1)N1CCCC(N2CCN(c3ccc(F)cc3)CC2)C1 (stereo not drawn),-52.1%
20,COC(=O)c1nnn(-c2nonc2N)c1COc1ccc(C=O)cc1OC,-1.8%

# From publication PMC4336329 (PLoS ONE, 2015)
